Reference: ChEMBL document CHEMBL3988442, “University of Dundee, Small-Polar-MMV Screening Library” (2021)
Potency and affinity values are given separately.

Target: T1, Ubiquitin-activating enzyme e1, putative (Leishmania donovani (strain BPK282A1)) (UniProt E9BSI1)
T1 sequence (whole entry): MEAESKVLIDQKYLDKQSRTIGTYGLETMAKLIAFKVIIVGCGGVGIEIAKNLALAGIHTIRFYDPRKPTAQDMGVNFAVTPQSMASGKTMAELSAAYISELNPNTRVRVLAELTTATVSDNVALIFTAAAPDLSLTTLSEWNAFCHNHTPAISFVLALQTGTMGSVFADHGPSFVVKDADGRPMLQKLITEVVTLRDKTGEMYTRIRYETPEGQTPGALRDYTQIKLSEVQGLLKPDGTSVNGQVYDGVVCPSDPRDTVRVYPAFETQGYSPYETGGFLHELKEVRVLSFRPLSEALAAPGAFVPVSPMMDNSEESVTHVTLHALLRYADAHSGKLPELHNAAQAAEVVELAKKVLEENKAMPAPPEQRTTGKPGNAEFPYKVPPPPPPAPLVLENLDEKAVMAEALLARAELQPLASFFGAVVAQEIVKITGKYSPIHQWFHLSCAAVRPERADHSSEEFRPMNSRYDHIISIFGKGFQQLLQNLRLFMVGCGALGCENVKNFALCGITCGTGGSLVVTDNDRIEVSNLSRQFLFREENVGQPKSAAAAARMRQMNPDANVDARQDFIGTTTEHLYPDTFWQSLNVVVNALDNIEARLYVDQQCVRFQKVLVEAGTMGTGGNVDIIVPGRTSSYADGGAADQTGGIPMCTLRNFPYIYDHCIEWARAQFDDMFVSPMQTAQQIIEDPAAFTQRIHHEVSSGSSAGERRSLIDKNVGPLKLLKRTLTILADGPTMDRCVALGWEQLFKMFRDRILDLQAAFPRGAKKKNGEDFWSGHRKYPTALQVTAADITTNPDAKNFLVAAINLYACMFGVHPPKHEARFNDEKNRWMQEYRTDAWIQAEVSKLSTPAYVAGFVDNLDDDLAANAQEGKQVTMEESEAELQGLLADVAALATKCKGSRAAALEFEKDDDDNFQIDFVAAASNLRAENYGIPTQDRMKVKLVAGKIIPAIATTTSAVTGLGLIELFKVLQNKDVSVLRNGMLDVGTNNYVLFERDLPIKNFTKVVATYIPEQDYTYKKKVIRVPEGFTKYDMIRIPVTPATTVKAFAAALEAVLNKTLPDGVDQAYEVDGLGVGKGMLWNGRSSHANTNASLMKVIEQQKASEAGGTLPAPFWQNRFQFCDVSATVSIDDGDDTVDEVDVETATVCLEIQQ
Assay: Leishmania donovani Ubiquitin Activating Enzyme (LdE1)
Format: functional
Parameters: scale not given: direction of the effect not stated beside the values
Details: 30 µM

| SMILES | Percent Effect [%] |
| --- | --- |
| Cc1cccc(CN2C(=O)CCC23CCN(Cc2cccn2C)CC3)n1 | 27.3 |
| CCC(=O)N1CCCC1c1nccnc1Nc1nc(C)cc(C)n1 (centres undefined) | 14.7 |
| CNc1cncc(C2CCCN2Cc2c[nH]cn2)n1 (centres undefined) | 9.33 |
| Cc1cc(C)n(CC2CN(Cc3nc(-c4ccco4)no3)CCO2)n1 (centres undefined) | 23.4 |
| CCCc1nc(C)c(C(=O)NCCN2CCN(CC)CC2)s1 | 0 |
| Fc1cnc(N2CCOCC3(CCCN(c4nncs4)C3)C2)nc1 (centres undefined) | 6.49 |
| O=C(c1ccccn1)N1Cc2nccn2CC(CN2CCOCC2)C1 (centres undefined) | 9.09 |
| COC(=O)c1cccn1C1CCN(Cc2ccccc2)CC1 | 7.79 |
| CCOC1CCCN(C(=O)c2sccc2-n2cnnn2)C1 (centres undefined) | 20.5 |
| CN(C)CC1CN(Cc2coc(-c3ccccc3Cl)n2)CCO1 (centres undefined) | 13.3 |
| CCc1cc(O)nc(C2CCCN2C(=O)c2cccnc2)n1 (centres undefined) | 14.7 |
| CC(Cn1cccn1)NC(=O)Cc1cccs1 (centres undefined) | 16 |
| COc1ccc(F)cc1C(=O)N(C)Cc1cc(C)on1 | 15.4 |
| CNc1cc(N2CCCC2CNCc2cnc(C)cn2)ncn1 (centres undefined) | 0 |
| CN(Cc1ccco1)[C@@H]1CN(Cc2ccc(F)cc2)C[C@@H]2CCCO[C@@H]21 | 9.09 |
| CC(C)(O)CN1CCN(C(=O)c2cccnc2O)CC1 | -2.56 |
| O=C(N1CCCC1)N1CCC2(CCCN(CCOc3ccccc3)C2)C1 (centres undefined) | 16.9 |
| CC(C(=O)N1CCCC1)N1CCC(c2nccn2Cc2cscn2)CC1 (centres undefined) | 0 |
| Cc1ccc(NC2CCN(C(=O)c3cccc4ncccc34)CC2)nn1 | 5.33 |
| COc1cc(CNCc2ccc(NC(=O)NC(C)C)cc2)cc(OC)c1 | 15.6 |

| SMILES | Percent Effect [%] |
| --- | --- |
| O=C(c1cnco1)N1CCCC(Cc2nccs2)C1 (centres undefined) | 14.7 |
| CCS(=O)(=O)N(C)CC(=O)Nc1ccc(Br)cn1 | 26.7 |
| Cn1cc(NC(=O)N2CCC(c3ccccc3)CC2)ccc1=O | 51.3 |
| Cc1ncc(S(C)(=O)=O)c(C2CCCNC2)n1 (centres undefined) | 2.7 |
| COC(=O)COc1cccc(NS(=O)(=O)c2cc(C(=O)O)cs2)c1 | 17.9 |
| CC(C)c1cc(N2CCN(c3ccc(O)cc3)CC2)n2nccc2n1 | 5.41 |
| CC(=O)NC1CCCN(C(=O)NCc2cccnc2-n2cccn2)C1 (centres undefined) | 10.7 |
| Cc1noc(C)c1CN(C)C(=O)NC1CCN(c2ncccn2)CC1 | 10.3 |
| FC(F)(F)Cn1ccnc1CN1CCCC1c1noc(C2CC2)n1 (centres undefined) | 10.7 |
| NC[C@H]1CC[C@H](C(NC(=O)c2ccccc2)c2ccccn2)CC1 (some centres undefined) | 12 |
| CCc1nc(C2CCCN2C(=O)CCCn2cccn2)no1 (centres undefined) | 5.2 |
| CN(C)CC1CN(Cc2nnc(-c3ccccc3Cl)o2)CCO1 (centres undefined) | 13.3 |
| c1csc(-c2nc(CN3CCn4c(nnc4C4CC4)C3)co2)c1 | 5.33 |
| CCNC(=O)[C@@H]1C[C@H](NC(=O)Cc2ccsc2)CN1Cc1ccc(C)o1 | 13.5 |
| CCOc1ncccc1NC(=O)NC1CCCN(c2ncccn2)C1 (centres undefined) | 23.4 |
| CC(=O)N1CCCC1c1csc(Nc2cnccn2)n1 (centres undefined) | 9.33 |
| CCOC1COC2(CCN(S(=O)(=O)c3cccc(F)c3)CC2)C1 (centres undefined) | 6.49 |
| O=c1c2ccccc2nc2n1C(CSc1ccc(Cl)cc1Cl)CN2 (centres undefined) | 19.5 |
| c1ccc(OC2CCCC2)c(CNC2CCc3ncnn3C2)c1 (centres undefined) | 10.3 |
